A selection: hits, their analogues and other compounds. The true share with any hit is near 3.2%.
ERa coact inh: ER-alpha (human) coactivator binding inhibition. P03372. TR-FRET ER-alpha LBD / SRC-1 peptide, estradiol-bound. inhibition, % at 25.6 µM. hit rate 1.7% among 86,000. AID 629; in the data active = inhibition above about 50%;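 note: 0% = receptor plus peptide control and 100% = peptide only without receptor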
ERa SRC1 pot: ER-alpha (human) coactivator binding potentiation | TR-FRET ERalpha-LBD/SRC-Cy5 coactivator binding, 2 h; 100 = basal binding, no effect | coactivator binding (% of control), % at 25.6 µM | hit rate 1.3% among 86,000 | AID 639; in the data active = activity above about 200%;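 note: binding measured in presence of low estradiol as agonist stimulus; 0% = peptide alone without receptor and 100% = receptor with peptide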
ERb coact inh: ER-beta (human) coactivator binding inhibition; AID 633; hit rate 1.3% among 86,000; inhibition, % at 25.6 µM; TR-FRET ER-beta LBD / SRC1-Cy5 peptide binding; receptor agonist-loaded with 1 µM estradiol;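 active = compounds whose percent inhibition of the receptor-coactivator binding signal exceeds about 50% in the single-dose screen, limit read from the data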;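 note: 0% = receptor plus peptide wells without compound and 100% = peptide-only wells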
Target sequence (Q92731 whole entry, looked up, the tested form may be a part): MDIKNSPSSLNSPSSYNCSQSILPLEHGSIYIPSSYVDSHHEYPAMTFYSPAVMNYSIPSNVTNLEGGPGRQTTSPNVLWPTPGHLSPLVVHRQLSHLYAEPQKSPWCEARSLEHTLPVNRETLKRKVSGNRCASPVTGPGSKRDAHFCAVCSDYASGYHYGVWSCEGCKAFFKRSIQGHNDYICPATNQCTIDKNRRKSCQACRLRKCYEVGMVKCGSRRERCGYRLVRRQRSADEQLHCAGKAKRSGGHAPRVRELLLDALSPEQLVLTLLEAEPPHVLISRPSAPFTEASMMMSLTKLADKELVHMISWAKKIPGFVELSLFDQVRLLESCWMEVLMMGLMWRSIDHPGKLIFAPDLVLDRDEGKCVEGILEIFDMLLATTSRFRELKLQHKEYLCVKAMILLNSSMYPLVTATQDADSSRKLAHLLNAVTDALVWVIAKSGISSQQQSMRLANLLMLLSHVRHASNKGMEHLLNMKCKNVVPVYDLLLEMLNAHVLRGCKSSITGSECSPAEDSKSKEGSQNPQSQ
FAK inh: blocks human focal adhesion kinase activity; Q05397; biochemical FAK kinase activity assay; inhibition, %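 (tested at 7 µM)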; hit rate 0.84% among 97,000; in the data active = inhibition above about 19%;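 note: 0% = DMSO and 100% = reference compound high control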
Starred values were filed as active, the others as inactive; nt = not tested or not shown; [ ] = dose if it differs, or a comment.

SMILES	ERa coact inh	ERa SRC1 pot	ERb coact inh	FAK inh
CC1Cc2ccccc2N1C(=O)CSc1nnc(NC(=O)Cc2cccs2)s1 (configuration not stated)	61.7*	56.3	47.2	7.2
O=C(c1sc2ccccc2c1Cl)N(Cc1cccs1)C1CCS(=O)(=O)C1 (configuration not stated)	57.5*[fluorescence artefact?]	89.2	4.4	-4.4
Cc1ccc(C)c(Cn2c(=O)n(-c3ccc(CC(=O)NCc4ccco4)cc3)c(=O)c3sccc32)c1	79.6*[fluorescence artefact?]	127.0	54.5*	6.2
Cc1c(NC2=C(Cl)C(=O)N(c3ccccc3)C2=O)c(=O)n(-c2ccccc2)n1C	2.0	109.7	-2.9	2.8
O=C1SC(SCc2ccccc2)=N/C1=C\c1ccco1	-12.8	103.0	-12.7	2.2
O=C(CSc1nc2cc(Cl)ccc2s1)NC(=O)NCc1ccco1	56.7*	76.9	42.7	nt
Cc1cccc(C)c1NC(=O)Cn1nc(-c2ccccc2)nc1-c1ccccc1	nt	nt	nt	-8.5
CS(=O)(=O)c1ccc2nc(NC(=O)CCC(=O)c3cccs3)sc2c1	67.7*	67.2	39.6	5.9
CC(=O)Cc1ccccc1OCC(=O)O	-0.4	134.0	-6.6	0.1
Cc1c(C(=O)OCCOC(C)C)[nH]c2c1C(=O)CC(c1ccco1)C2 (configuration not stated)	33.0	123.1	28.9	nt
COc1ccc(NC(=O)CSc2nc3c(c(=O)n2-c2ccccc2OC)SCC3)cc1	-2.6	117.9	-3.3	-0.1
CCOC(=O)C(C(C)=O)c1c(Br)c(O)c(O)c2c(C(=O)c3ccc(C)cc3)coc12 (configuration not stated)	43.3	54.3	71.6*[fluorescence artefact?]	3.7
O=C(NCc1ccco1)c1cc2cc3ccc(Cl)cc3nc2o1	66.5*	182.4	55.6*	15.2
CCCCCCNC(=O)c1cc(-c2ccco2)nc2ccccc12	85.5*[fluorescence artefact?]	70.1	74.8*	19.6*
O=C(Oc1ccc2c(c1)OCC2=O)c1ccccc1	44.0	86.0	55.1*	3.9
CCOc1ncccc1C(=O)OCc1cc(=O)oc2c(C)c(C)ccc12	47.8	286.7*[fluorescence artefact?]	43.7	nt
CCOc1ccc(OCC)c(NC(=O)CSc2nc3ccccc3c(=O)n2C)c1	50.2*[fluorescence artefact?]	144.4	30.8	-0.9
COc1cccc(-c2nc(-c3ccc(NC(=O)c4cccnc4)cc3)no2)c1	-4.2	202.7*[fluorescence artefact?]	17.9	8.6
CCOCCCNS(=O)(=O)c1ccc(NC(=O)N2c3ccccc3Sc3ccccc32)cc1	nt	nt	nt	2.4
Cc1sc2ncnc(NCc3ccco3)c2c1C	58.1*	61.4	53.6*	5.6
CCC(C)NS(=O)(=O)c1ccc(NC(C)=O)cc1 (configuration not stated)	-21.2	98.6	-22.6	-0.7
Cc1ccccc1-c1nc(-c2ccc(NC(=O)c3ccc(Br)o3)cc2)no1	44.9	265.2*	39.2	-7.7
CCn1c(=O)c2cc(C(=O)Nc3cc(C)on3)sc2c2ccccc21	54.4*[fluorescence artefact?]	140.8	44.0	-8.1
Cc1cc(S(=O)(=O)Nc2ccccc2C(=O)O)ccc1Cl	1.5	123.2	-8.1	-2.7
CCOc1ccccc1-c1nc(C(N)=O)c2[nH]c(=O)n(-c3ccc(F)cc3)c2n1	10.1	126.2	3.7	-9.1
SMILES	ERa coact inh	ERa SRC1 pot	ERb coact inh	FAK inh
CCC(=O)Nc1ccc(S(=O)(=O)Nc2ncccn2)cc1	nt	nt	nt	0.0
Cc1cccc(-n2c(Cc3cc(=O)[nH]c(=O)[nH]3)nnc2SCC(=O)N2CCCCC2)c1	-8.1	102.4	-13.8	0.9
CC(NC(=O)Cn1c(=O)oc2cc(S(=O)(=O)N3CCCC3)ccc21)c1ccccc1 (configuration not stated)	5.7	103.8	4.6	1.3
CCOC(=O)c1sc(NC(=O)CSc2nc(C)cc(C)c2C#N)c(C#N)c1C	36.0	267.5*	21.1	2.3
Cc1ccc2nc(NC(=O)c3ccco3)sc2c1	-4.8	106.4	-7.3	3.1
O=C(NCCN1CCCCCC1)C1CCC(CNS(=O)(=O)c2cccc3cccnc23)CC1 (configuration not stated)	60.4*[fluorescence artefact?]	75.0	33.3	5.3
Cc1ccc(CCN2CC(C(=O)NCCCN3CCCCCC3)CC2=O)cc1 (configuration not stated)	17.3	917.2*[fluorescence artefact?]	57.6*[fluorescence artefact?]	15.9
Cc1csc(N(C(=O)c2cccc(S(=O)(=O)N(C)C)c2)c2ccccc2)n1	-13.3	141.8	4.9	-2.1
O=C(Cn1c(=O)oc2cc(S(=O)(=O)N3CCCC3)ccc21)Nc1ccc(C(F)(F)F)cc1	69.3*[fluorescence artefact?]	144.0	2.9	14.1
O=c1c2ccccc2nc2n1CC/C2=C\c1ccccc1[N+](=O)[O-]	nt	nt	nt	3.0
COc1ccc(-c2nnc(SC(C)C(=O)Nc3nccs3)n2Cc2ccccc2)cc1OC (configuration not stated)	7.7	92.6	5.4	2.0
CCOc1cc(N2CCOCC2)c(OCC)cc1NC(=O)c1cc(-c2ccco2)nc2ccccc12	75.4*	120.4	39.1	nt
O=C(O)c1cc(S(=O)(=O)Nc2ccc3oc(=O)sc3c2)ccc1O	42.8	59.7	55.3*[fluorescence artefact?]	0.9
